Here are results for 8 molecules from PubChem BioAssay (NCI).

Structures are written as SMILES. Compounds without any hit were thinned out: in the full panel of roughly 83,000, 20% have a hit.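 The endpoint reported here, percent growth, reads 100 for growth as untreated, 0 for no net growth and -100 for all cells dead.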 A number with no mark means an inactive call. Activity calls are given as the source filed them. Rule for the calls: active = growth percent below 10; inactive = the rest.

Assay in all cases: NCI-60 one-dose screen, 48 h (100 = growth as untreated, 0 = no growth, -100 = all killed)
The test system of one experiment is 786-0 renal. Conditions: 10 µM unless noted.
The test system of a further experiment is DU-145 prostate. To be noted: 10 µM unless noted.
Another experiment relates to MDA-MB-231 breast. To be noted: 10 µM unless noted.
Another experiment has as its system SF-268 CNS. Conditions: 10 µM unless noted.
The test system of another experiment is SF-539 CNS. To be noted: 10 µM unless noted.
The next experiment relates to M14 melanoma. To be noted: 10 µM unless noted.
Another experiment concerns HCT-15 colon. Conditions: 10 µM.
Another experiment has as its system SNB-19 CNS. To be noted: 10 µM unless noted.
The next experiment relates to UACC-62 melanoma. To be noted: 10 µM unless noted.
The subject of another experiment is SN12C renal. To be noted: 10 µM unless noted.
For another experiment, the system named is ACHN renal. To be noted: 10 µM unless noted.
The test system of another experiment is MOLT-4 leukemia. Conditions: 10 µM.
For a further experiment, the system named is OVCAR-8 ovarian. Conditions: 10 µM unless noted.
For the next experiment, the system named is SK-OV-3 ovarian. Conditions: 10 µM unless noted.
In the next experiment the test system is NCI/ADR-RES ovarian. To be noted: 10 µM unless noted.
The next experiment has as its system T-47D breast. To be noted: 10 µM unless noted.
Another experiment relates to MDA-MB-435 melanoma. Conditions: 10 µM unless noted.
The next experiment concerns SW-620 colon. To be noted: 10 µM unless noted.
The test system of a further experiment is HCT-116 colon. Conditions: 10 µM unless noted.
Another experiment concerns KM12 colon. Conditions: 10 µM unless noted.

Consider `Nc1c(Br)cc([N+](=O)[O-])cc1[N+](=O)[O-]`, for which the growth in the experiment with 786-0 renal is 105%; in the experiment on DU-145 prostate, 101%; with MDA-MB-231 breast, 105%; in the experiment on SF-268 CNS, 97.7%; in the experiment on SF-539 CNS, 110%; in the experiment with M14 melanoma, 113%. The growth in the experiment on HCT-15 colon was 114%; in the experiment on SNB-19 CNS, 102%; in the experiment on UACC-62 melanoma, 101%; in the experiment on SN12C renal, 104%; with ACHN renal, 125%; in the experiment with MOLT-4 leukemia, 97.2%. For the same molecule, the growth was 98% in the experiment on OVCAR-8 ovarian; 107% with SK-OV-3 ovarian; 105% with NCI/ADR-RES ovarian; 107% with T-47D breast; 112% with MDA-MB-435 melanoma; 103% in the experiment with SW-620 colon. In addition, the growth was 108% in the experiment with HCT-116 colon and 105% in the experiment with KM12 colon.
As to `Cc1cccc(N=C2c3cc([N+](=O)[O-])ccc3-c3c2cc([N+](=O)[O-])cc3[N+](=O)[O-])c1`, the growth in the experiment on 786-0 renal is 60%; in the experiment with DU-145 prostate, 88%; with MDA-MB-231 breast it was 60.2%; in the experiment with SF-268 CNS, 58.7%; in the experiment on SF-539 CNS it was 97.7%; in the experiment with M14 melanoma it was 69.4%. The growth in the experiment on HCT-15 colon was 34.2%; in the experiment on SNB-19 CNS it was 82.5%; with UACC-62 melanoma, 77.5%; in the experiment with SN12C renal it was 26.4%; in the experiment on ACHN renal it was 59.3%; with MOLT-4 leukemia it was 27.5%. For the same molecule, the growth with OVCAR-8 ovarian was 64.5%; in the experiment with SK-OV-3 ovarian, 119%; in the experiment with NCI/ADR-RES ovarian it was 56.5%; in the experiment on T-47D breast, -25.1% (active); in the experiment on MDA-MB-435 melanoma, 45%; in the experiment on SW-620 colon it was -54.9% (active). The values for the growth in the experiment with HCT-116 colon and in the experiment with KM12 colon were -0.611% (active) and 52.4%, respectively.
With `CCN(CC)c1ccc(C=C2C(=O)NC(=S)NC2=O)cc1`, the growth with 786-0 renal is 96.7%; in the experiment with DU-145 prostate it was 98.8%; in the experiment on MDA-MB-231 breast, 93.7%; in the experiment on SF-268 CNS, 80.1%; in the experiment on SF-539 CNS, 97.4%; with M14 melanoma it was 102%. The growth was 77.5% in the experiment on HCT-15 colon; 88.9% in the experiment on SNB-19 CNS; 85.9% in the experiment on UACC-62 melanoma; 91.8% in the experiment with SN12C renal; 95.7% with ACHN renal; 81% with MOLT-4 leukemia. The growth in the experiment on OVCAR-8 ovarian is 93%; in the experiment on SK-OV-3 ovarian, 94.1%; in the experiment with NCI/ADR-RES ovarian, 100%; in the experiment on T-47D breast, 78%; with MDA-MB-435 melanoma, 98.1%; in the experiment with SW-620 colon, 77.9%. Also, the growth in the experiment with HCT-116 colon is 93.9%; in the experiment on KM12 colon it was 96.8%.
Regarding `CC1(C)CC(=O)CC(C)(C)N1N=O`, the growth with 786-0 renal is 109%; with DU-145 prostate, 107%; in the experiment on MDA-MB-231 breast it was 109%; in the experiment on SF-268 CNS it was 106%; with SF-539 CNS it was 94.3%; in the experiment on M14 melanoma it was 102%. Further, the growth is 98.1% in the experiment on HCT-15 colon; 107% in the experiment on SNB-19 CNS; 104% in the experiment with UACC-62 melanoma; 106% with SN12C renal; 103% in the experiment on ACHN renal; 101% in the experiment on MOLT-4 leukemia. Further, the growth with OVCAR-8 ovarian was 102%; with SK-OV-3 ovarian, 105%; in the experiment with NCI/ADR-RES ovarian, 100%; in the experiment on T-47D breast it was 97.3%; in the experiment with MDA-MB-435 melanoma it was 112%; with HCT-116 colon it was 96.3%. Further, in the experiment on KM12 colon, the growth was 99.1%.
Consider `C=CCC1(CC)C(=O)NC(=S)NC1=O`, for which the growth in the experiment on 786-0 renal was 108%; in the experiment on DU-145 prostate, 103%; in the experiment with MDA-MB-231 breast, 109%; in the experiment with SF-268 CNS, 101%; in the experiment with SF-539 CNS, 98.3%; in the experiment on M14 melanoma it was 115%. Moreover, the growth is 99.9% with HCT-15 colon; 97.1% in the experiment with SNB-19 CNS; 101% in the experiment with UACC-62 melanoma; 93.4% in the experiment on SN12C renal; 101% in the experiment with ACHN renal; 93.2% in the experiment with MOLT-4 leukemia. In addition, the growth in the experiment on OVCAR-8 ovarian was 100%; in the experiment with SK-OV-3 ovarian, 97.1%; with NCI/ADR-RES ovarian it was 104%; with T-47D breast, 100%; with MDA-MB-435 melanoma, 103%; with SW-620 colon, 101%. Also, the growth is 108% with HCT-116 colon and 101% in the experiment with KM12 colon.
For the molecule `CC(=O)[O][Hg][CH2]C1(C)COC(C)([CH2][Hg][O]C(C)=O)CO1` (configuration not stated), the growth is 79% in the experiment with 786-0 renal; 42.8% in the experiment with MDA-MB-231 breast; 88.2% in the experiment with SF-268 CNS; -87.2% (active) in the experiment on SF-539 CNS; 39% in the experiment with M14 melanoma; -94% (active) in the experiment on HCT-15 colon. For the same molecule, the growth in the experiment on SNB-19 CNS is 71.1%; in the experiment on UACC-62 melanoma it was 95.8%; in the experiment on SN12C renal it was -87.1% (active); with ACHN renal, 63.1%; in the experiment on MOLT-4 leukemia, -19.9% (active); in the experiment on OVCAR-8 ovarian, 50.7%. Also, the growth is 103% in the experiment with SK-OV-3 ovarian; 94.9% in the experiment with NCI/ADR-RES ovarian; 4.43% (active) with T-47D breast; -2.3% (active) in the experiment on MDA-MB-435 melanoma; -92.3% (active) in the experiment on SW-620 colon; -86.2% (active) with HCT-116 colon.
Turning to `N#CC1c2ccccc2C=CN1C(=O)c1ccc(N(CCCl)CCCl)cc1` (configuration not stated), the growth in the experiment on 786-0 renal is 107%; in the experiment on DU-145 prostate, 111%; in the experiment on MDA-MB-231 breast it was 92.9%; in the experiment on SF-268 CNS, 95.9%; with SF-539 CNS, 101%; in the experiment on M14 melanoma, 116%. Further, the growth is 81.4% with HCT-15 colon; 82.4% in the experiment on SNB-19 CNS; 71.7% with UACC-62 melanoma; 75.5% in the experiment on SN12C renal; 86.9% with ACHN renal; 72.2% with MOLT-4 leukemia. The growth in the experiment on OVCAR-8 ovarian was 85.7%; with SK-OV-3 ovarian, 97.3%; with NCI/ADR-RES ovarian, 83.4%; in the experiment on T-47D breast, 65.3%; in the experiment on MDA-MB-435 melanoma, 79.4%; in the experiment with SW-620 colon, 105%. Moreover, the growth in the experiment with HCT-116 colon was 104%; in the experiment with KM12 colon it was 98%.
Consider `CC(=O)O[C@H]1CCC2(C)C(=CCC3C2CCC2(C)/C(=N/OC(=O)c4ccc(N(CCCl)CCCl)cc4)CCC32)C1` (some centres not stated), for which the growth with 786-0 renal was 47.6%; with DU-145 prostate, 78.7%; with MDA-MB-231 breast it was 40.5%; with SF-268 CNS it was 5.4% (active); in the experiment with SF-539 CNS, 51.5%; in the experiment on M14 melanoma it was 59.4%. The growth with HCT-15 colon is 55.2%; in the experiment with SNB-19 CNS it was 37.7%; with UACC-62 melanoma it was 68.4%; in the experiment on SN12C renal it was 47.3%; with ACHN renal, 46.4%; in the experiment on MOLT-4 leukemia, 3.85% (active). Besides, the growth was 56.4% in the experiment with OVCAR-8 ovarian; 102% with SK-OV-3 ovarian; 44% in the experiment with NCI/ADR-RES ovarian; 17.7% with T-47D breast; 47.1% in the experiment on MDA-MB-435 melanoma; 84.1% in the experiment with SW-620 colon. Also, the growth in the experiment with HCT-116 colon was 9.02% (active); in the experiment with KM12 colon, 47.6%.
